# pPAFAH inh – pPAFAH (human) enzyme inhibition; recombinant pPAFAH, FP-rhodamine probe fluorescence polarization; inhibition, % at 3.39 µM; AID 463082; 1.5% of 330,000 active;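 active = inhibition above the mean inhibition across the screen plus 3 SD, cut at about 25% in these data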;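 also: inhibitors block binding of the rhodamine activity-based probe so polarization drops; 0% = enzyme with DMSO and 100% = wells lacking pPAFAH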
# Target sequence (Q13093 whole entry, looked up): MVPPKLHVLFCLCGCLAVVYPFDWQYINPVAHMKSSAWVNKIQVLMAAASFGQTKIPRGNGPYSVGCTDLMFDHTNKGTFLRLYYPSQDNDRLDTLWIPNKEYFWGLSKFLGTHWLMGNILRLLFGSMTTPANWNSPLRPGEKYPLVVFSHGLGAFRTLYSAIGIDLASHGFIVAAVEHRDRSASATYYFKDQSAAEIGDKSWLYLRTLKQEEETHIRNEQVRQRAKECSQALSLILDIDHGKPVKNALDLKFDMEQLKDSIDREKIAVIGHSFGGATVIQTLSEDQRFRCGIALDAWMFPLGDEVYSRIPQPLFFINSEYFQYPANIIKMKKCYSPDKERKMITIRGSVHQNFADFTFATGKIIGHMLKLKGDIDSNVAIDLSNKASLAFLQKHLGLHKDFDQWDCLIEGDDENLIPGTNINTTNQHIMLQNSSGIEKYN
# PAFAH2 inh – inhibitors of human PAFAH2; recombinant PAFAH2, FP-rhodamine activity probe, fluorescence polarization; inhibition, % at 3.39 µM; 0.99% of 340,000 active;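 active = inhibition above the mean over all tested compounds plus 3 SD, cut at about 30% in these data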;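 also: inhibitors block probe labeling of enzyme so polarization drops; 0% = enzyme with DMSO and 100% = wells lacking PAFAH2 protein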
# PAFAH1B3 inh – blocks human PAF acetylhydrolase 1B catalytic subunit 3; Q15102; recombinant PAFAH1B3, FP-rhodamine probe, fluorescence polarization; inhibition, % at 3.39 µM; 0.28% of 340,000 active; AID 492972;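 active = inhibition above the screen-wide average of all tested compounds plus 3 SD, cut at about 25% in these data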;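 also: 0% = enzyme with DMSO only and 100% = wells lacking PAFAH1B3 protein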
# PAFAH1B2 FP inh – PAFAH1B2 (human) inhibition; P68402; recombinant PAFAH1B2, FP-rhodamine activity probe, fluorescence polarization; inhibition, % at 3.39 µM; 1.2% of 340,000 active; AID 492953;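 active = inhibition above the mean of all tested compounds plus 3 SD, cut at about 24% in these data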;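 also: 0% = enzyme with DMSO and 100% = wells lacking PAFAH1B2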
# PME-1 primary – PME-1 (human) inhibition. Q9Y570. recombinant PME-1, FP-Rh probe fluorescence polarization. inhibition, % at 5.9 µM. 0.53% of 320,000 active. AID 2130;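 active = inhibition above the campaign mean of all compounds plus 3 SD, cut at about 26% in these data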;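 also: competitive labeling of PME-1 active site by serine hydrolase directed probe; 0% = PME-1 with DMSO and 100% = wells lacking PME-1 enzyme; inhibitors block probe labeling so polarization falls and inhibition rises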
# Fam108B counter – counter-screen for RBBP9 inhibitors: inhibitors of mouse Fam108B; recombinant Fam108B, FP-Rh probe fluorescence polarization; 0.33% of 300,000 active; AID 1947; inhibition, % at 9.51 µM;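 active = inhibition above the screen mean inhibition plus 3 SD, computed separately per campaign, cut at about 18% in these data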;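 also: inhibitors lower polarization as less probe binds the enzyme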
# Numbers without * were called inactive; x = no result given. A selection: hits, their analogues and other compounds. The true share with any hit is near 2.9%.
SMILES,pPAFAH inh,PAFAH2 inh,PAFAH1B3 inh,PAFAH1B2 FP inh,PME-1 primary,Fam108B counter
O=c1cc(SCc2ccc(Cl)cc2Cl)nc[nH]1,x,3,6,25*,x,x
C=CCn1c(SCC(=O)c2ccc(O)c(O)c2)nnc1-c1cccc(Cl)c1,28*,39*,5,5,4,x
O=S(=O)(c1ccc(Cl)c(NC(=S)Nc2cccc(O)c2)c1)N1CCOCC1,7,-2,16,-2,5,2
Cc1ccc2[nH]c(=O)c(C3C(C#N)=C(N)Oc4c3ccc3cccnc43)cc2c1 (stereo not given),25*,11,7,3,10,6
N#Cc1c(NC(=O)CSc2n[nH]c(N)n2)oc(-c2ccccc2)c1-c1ccccc1,12,-3,10,25*,0,9
COc1ccc(NS(=O)(=O)c2ccc(NC(C)=O)cc2)nn1,3,x,x,x,3,2
Cc1c(NC(=O)c2ccc(NS(=O)(=O)c3ccccc3)cc2)c(=O)n(-c2ccccc2)n1C,8,8,0,5,-1,0
O=C(O)CCC(=O)N1CCN(c2nc(-c3ccccc3Cl)c3cc(Br)ccc3n2)CC1,33*,8,6,0,4,-2
Cc1ccc(S(=O)(=O)Nc2ccc3c(c2)n(C)c(=O)n3C)c(C)c1,-6,8,3,4,-8,-4
Cc1ccc(NC(=O)COC(=O)CC2CCCC2)cc1F,30*,79*,0,-2,x,x
O=C(COC(=O)CNC(=O)c1ccc(F)cc1)Nc1cccc(S(=O)(=O)N2CCCC2)c1,7,5,12,6,-6,-1
CCN(CC)c1ccc(/C=N/NS(=O)(=O)c2ccc(C)c([N+](=O)[O-])c2)cc1,4,6,5,4,2,2
CCOc1ccc(N2CSC3=C(C#N)C(c4ccco4)CC(=O)N3C2)cc1 (stereo not given),48*,7,5,-5,-3,1
CCC(=O)NC(c1ccc(C)cc1)c1ccc2cccnc2c1O (stereo not given),8,2,8,4,-4,-2
COc1ccc(-c2cc(C3CC3)nc3sc(C#N)c(N)c23)cc1,31*,-5,4,0,13,0
COc1cc(NC(=O)c2ccc(CNc3c(N4CCOCC4)c(=O)c3=O)cc2)cc(OC)c1,-2,3,-4,-2,6,3
CN(C)S(=O)(=O)c1cc(NC(=O)COC(=O)CC2CC3CCC2C3)ccc1Cl (stereo not given),26*,77*,1,6,x,x
C[N+](C)(C)c1ccc(/C=N/Nc2nc(Cl)c(C#N)c(Cl)c2Cl)cc1,19,4,9,1,19,3
CC(=O)Nc1ccc(N/C(=N\S(=O)(=O)c2ccccc2)c2ccccc2)cc1,-3,20,10,5,-1,0
COc1cc2oc(=O)ccc2cc1[C@H](O)[C@@H](O)C(C)(C)O,4,-4,-4,1,6,x
COc1ccc2cc3cc(C(=O)NCc4ccco4)oc3nc2c1,4,2,8,5,-12,-2
COc1cc(/C=C/C(=O)OCC(=O)NC(=O)NC(C)(C)C)cc(OC)c1OC,2,4,2,5,-2,-2
CCN(CC(=O)Nc1c(F)cccc1F)C(=O)c1n[nH]c2ccccc12,-3,-5,7,6,3,-1
CCOC(=O)c1cc2c(N)c(C(=O)c3ccc(Br)cc3)sc2[nH]c1=O,10,32*,12,32*,8,5
Cc1cccc(-n2ccnc2CN2CCN(C(C)C)C(CCO)C2)c1 (stereo not given),4,3,2,5,1,0
SMILES,pPAFAH inh,PAFAH2 inh,PAFAH1B3 inh,PAFAH1B2 FP inh,PME-1 primary,Fam108B counter
COc1cc2cc(CCOC(=O)c3ccc(C(F)(F)F)cc3)oc(=O)c2cc1OC,0,-6,7,0,-4,x
CCC(C)c1ccc(S(=O)(=O)N2CCN(C(=O)COc3ccc4c(C)cc(=O)oc4c3)CC2)cc1 (stereo not given),-1,-12,-1,-1,38*,-10
CCCCCCCCN1[C@@H](CC(=O)O)c2cc(C(F)(F)F)ccc2S1(=O)=O,8,7,10,27*,7,2
COc1ccc(NC(=O)Nc2ccc(OC)cc2)cc1,3,-1,0,-5,4,2
CC(C)Cn1c2ccccc2c2cc(C(=O)O)ccc21,3,2,3,29*,0,3
CC1(C)CC2CC(C)(CN2C(=O)COC(=O)c2ccc(O)cc2O)C1 (stereo not given),7,-5,3,25*,x,x
O=C(O)c1nn(CCOc2ccc(Br)cc2)c(=O)c2ccccc12,1,10,1,27*,5,-4
O=C(NCCCN1CCCC1=O)c1cc(NS(=O)(=O)c2ccc(F)cc2)cc(NS(=O)(=O)c2ccc(F)cc2)c1,34*,13,10,15,-1,-4
O=C(NCCC1=CCCCC1)c1ccc(Cl)c(S(=O)(=O)Nc2ccccc2)c1,16,11,-8,28*,4,-5
Cn1nc([N+](=O)[O-])c(C(C#N)c2ccccn2)c(Cl)c1=O (stereo not given),-1,2,0,-2,8,7
COc1ccc(CCn2c(-c3ccc(C(C)(C)C)cc3)n[nH]c2=S)cc1OC,1,11,5,25*,-3,3
Cc1ccc(/C=N/Nc2ccnc3cc(Cl)ccc23)c(C)c1,19,9,20,10,35*,16
CC(=O)Nc1ccc(C(=O)OCC(=O)Nc2ccccc2Sc2ccccc2)cc1,-1,24,-2,-7,2,-15
COc1ccccc1CNC(=O)CSc1ccsc1[N+](=O)[O-],5,7,-1,-4,3,2
COc1ccccc1S(=O)(=O)Cc1ccc(C(=O)NCc2ccccc2)o1,8,-2,6,8,-4,-1
O=S(=O)(NCCCc1ccccc1)c1ccc(F)c(F)c1,29*,15,-3,36*,4,1
O=C(OCC(=O)N1CCOCC1)c1ccc(Cl)cc1[N+](=O)[O-],0,13,4,1,-4,1
CSc1ccc(S(=O)(=O)NCC(=O)OCC(=O)N(C)C2CCCCC2)cc1[N+](=O)[O-],12,-1,7,-1,1,2
O=C1CC(Nc2ccc(N3CCOCC3)cc2)C(=O)N1Cc1ccccc1 (stereo not given),34*,25,3,2,5,0
COc1cc(OC)cc(C(=O)OCCCOC(=O)c2cc(OC)cc(OC)c2)c1,0,-2,-2,-2,-3,-1
Cc1cccc(NS(=O)(=O)c2cccc(C(=O)NCC(c3ccco3)N3CCCCC3)c2)c1 (stereo not given),33*,-3,-4,0,0,-1
